Results published in the supplement of paper PMC11732987, “Enantioselective OTUD7B fragment discovery through chemoproteomics screening and high-throughput optimisation” (Communications Chemistry, 2025).

How the values were obtained:
Experiment in all cases: log2 ratio of Biotin-Ahx-Ub-VS probe labelling (fragment/DMSO); higher = less target engagement (more negative = stronger competition), active = hit call of the paper (q ≤ 0.05, log2 ratio ≤ -1)
Details in all cases: compound concentration: 200 uM; treatment time: 3 h
UniProt O00507 = molecular target: UniProt O00507
Procedure, shortened: (§1)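 Triplicate samples of HEK293T lysate, 495 µg each, received fragment at 200 µM or vehicle for 3 h, followed by Biotin-Ahx-Ub-VS (0.5 µM final) for 1 h. After NeutrAvidin enrichment of labelled DUBs and LysC/trypsin digestion, peptides were run by diaPASEF LC-MS/MS. The values are average log2 fragment/vehicle ratios from global-median-normalised Spectronaut label-free quantities, tested by unpaired t-test on proteins having ≥2 unique peptides.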

UniProt P51784 = molecular target: UniProt P51784
Procedure, shortened: as §1

UniProt Q5T2D3 = molecular target: T1, UniProt Q5T2D3
T1 sequence (whole entry): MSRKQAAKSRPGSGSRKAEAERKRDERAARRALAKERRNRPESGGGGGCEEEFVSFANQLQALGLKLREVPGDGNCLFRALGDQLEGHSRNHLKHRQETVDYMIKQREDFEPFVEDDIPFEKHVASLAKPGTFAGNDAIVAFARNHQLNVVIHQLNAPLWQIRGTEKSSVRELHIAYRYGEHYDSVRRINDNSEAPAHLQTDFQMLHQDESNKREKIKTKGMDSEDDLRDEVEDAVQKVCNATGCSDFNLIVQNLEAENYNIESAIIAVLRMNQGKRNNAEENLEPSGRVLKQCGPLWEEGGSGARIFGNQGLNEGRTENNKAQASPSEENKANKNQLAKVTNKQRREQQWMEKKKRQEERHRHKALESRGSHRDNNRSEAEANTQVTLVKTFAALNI
Procedure, shortened: as §1

UniProt Q8TE49 = molecular target: T2, UniProt Q8TE49
T2 sequence (whole entry): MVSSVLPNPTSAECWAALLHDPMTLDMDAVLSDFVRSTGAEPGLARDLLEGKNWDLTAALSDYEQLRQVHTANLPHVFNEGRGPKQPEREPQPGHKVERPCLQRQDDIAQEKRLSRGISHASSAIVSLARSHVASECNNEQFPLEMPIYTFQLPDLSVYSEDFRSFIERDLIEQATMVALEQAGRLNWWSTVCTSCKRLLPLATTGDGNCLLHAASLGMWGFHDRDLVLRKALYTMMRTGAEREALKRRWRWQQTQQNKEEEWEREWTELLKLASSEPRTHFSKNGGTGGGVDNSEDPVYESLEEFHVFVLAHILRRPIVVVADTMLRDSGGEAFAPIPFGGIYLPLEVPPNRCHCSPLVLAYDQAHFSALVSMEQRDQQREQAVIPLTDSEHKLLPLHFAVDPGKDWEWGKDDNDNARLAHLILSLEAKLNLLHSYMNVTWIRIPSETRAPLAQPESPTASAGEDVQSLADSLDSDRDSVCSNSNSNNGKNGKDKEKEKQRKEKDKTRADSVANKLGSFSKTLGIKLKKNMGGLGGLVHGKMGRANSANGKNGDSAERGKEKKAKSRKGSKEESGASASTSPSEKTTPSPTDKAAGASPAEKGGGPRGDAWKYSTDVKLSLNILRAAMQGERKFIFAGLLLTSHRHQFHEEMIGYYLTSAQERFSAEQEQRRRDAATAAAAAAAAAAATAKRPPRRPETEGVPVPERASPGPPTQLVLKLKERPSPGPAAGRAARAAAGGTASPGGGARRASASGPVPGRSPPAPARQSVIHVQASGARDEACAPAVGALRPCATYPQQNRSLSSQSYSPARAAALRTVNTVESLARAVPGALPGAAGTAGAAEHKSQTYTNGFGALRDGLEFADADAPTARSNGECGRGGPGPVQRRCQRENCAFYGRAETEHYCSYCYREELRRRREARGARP
Procedure, shortened: as §1

UniProt Q9P2H5 = molecular target: T3, UniProt Q9P2H5
T3 sequence (whole entry): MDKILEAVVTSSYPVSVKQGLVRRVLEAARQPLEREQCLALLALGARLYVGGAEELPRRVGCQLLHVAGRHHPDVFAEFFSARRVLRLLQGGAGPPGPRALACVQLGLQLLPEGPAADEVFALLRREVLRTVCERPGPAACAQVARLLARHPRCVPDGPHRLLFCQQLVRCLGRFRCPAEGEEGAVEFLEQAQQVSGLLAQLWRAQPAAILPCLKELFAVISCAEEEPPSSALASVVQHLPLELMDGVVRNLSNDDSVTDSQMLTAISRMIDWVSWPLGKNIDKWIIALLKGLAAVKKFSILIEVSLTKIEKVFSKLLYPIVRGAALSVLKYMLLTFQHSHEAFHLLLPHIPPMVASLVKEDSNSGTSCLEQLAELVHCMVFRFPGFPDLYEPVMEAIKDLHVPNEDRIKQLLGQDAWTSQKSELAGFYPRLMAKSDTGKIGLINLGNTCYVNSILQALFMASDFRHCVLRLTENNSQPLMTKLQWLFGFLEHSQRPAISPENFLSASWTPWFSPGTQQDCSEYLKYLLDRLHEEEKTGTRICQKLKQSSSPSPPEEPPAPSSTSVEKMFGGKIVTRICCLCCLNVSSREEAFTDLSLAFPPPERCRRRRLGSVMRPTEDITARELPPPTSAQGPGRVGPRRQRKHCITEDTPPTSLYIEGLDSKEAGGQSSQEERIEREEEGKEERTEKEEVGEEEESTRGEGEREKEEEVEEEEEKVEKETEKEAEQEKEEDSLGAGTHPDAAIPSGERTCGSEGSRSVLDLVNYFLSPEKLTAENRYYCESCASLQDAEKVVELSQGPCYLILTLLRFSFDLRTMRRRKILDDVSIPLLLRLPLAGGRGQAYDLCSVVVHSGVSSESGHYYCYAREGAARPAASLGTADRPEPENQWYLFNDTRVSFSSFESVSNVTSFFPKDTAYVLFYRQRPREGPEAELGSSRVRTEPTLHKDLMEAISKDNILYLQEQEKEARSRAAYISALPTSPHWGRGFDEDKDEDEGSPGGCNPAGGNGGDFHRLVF
Procedure, shortened: as §1

UniProt Q9UGI0 = molecular target: T4, UniProt Q9UGI0
T4 sequence (whole entry): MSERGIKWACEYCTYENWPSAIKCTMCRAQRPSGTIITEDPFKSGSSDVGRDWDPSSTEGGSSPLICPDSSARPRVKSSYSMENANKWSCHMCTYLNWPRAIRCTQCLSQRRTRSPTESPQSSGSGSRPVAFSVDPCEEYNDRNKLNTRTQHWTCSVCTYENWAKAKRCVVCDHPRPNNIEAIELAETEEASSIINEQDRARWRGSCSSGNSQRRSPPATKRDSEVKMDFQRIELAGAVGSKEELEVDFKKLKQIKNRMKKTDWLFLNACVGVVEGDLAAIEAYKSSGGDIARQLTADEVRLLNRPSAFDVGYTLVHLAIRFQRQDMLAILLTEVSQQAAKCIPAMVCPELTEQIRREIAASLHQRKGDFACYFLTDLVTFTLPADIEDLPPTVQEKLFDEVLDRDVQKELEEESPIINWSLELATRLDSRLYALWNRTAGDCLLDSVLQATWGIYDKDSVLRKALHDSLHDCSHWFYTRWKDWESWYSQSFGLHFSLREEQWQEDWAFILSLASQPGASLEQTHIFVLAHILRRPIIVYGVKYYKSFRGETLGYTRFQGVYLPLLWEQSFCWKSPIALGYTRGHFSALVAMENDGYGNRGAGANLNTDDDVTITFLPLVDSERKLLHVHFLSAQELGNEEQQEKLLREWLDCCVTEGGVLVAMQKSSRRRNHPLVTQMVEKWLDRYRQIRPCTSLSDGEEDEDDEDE
Procedure, shortened: as §1

YOD1 = molecular target: T5, YOD1 (UniProt Q5VVQ6)
T5 sequence (whole entry): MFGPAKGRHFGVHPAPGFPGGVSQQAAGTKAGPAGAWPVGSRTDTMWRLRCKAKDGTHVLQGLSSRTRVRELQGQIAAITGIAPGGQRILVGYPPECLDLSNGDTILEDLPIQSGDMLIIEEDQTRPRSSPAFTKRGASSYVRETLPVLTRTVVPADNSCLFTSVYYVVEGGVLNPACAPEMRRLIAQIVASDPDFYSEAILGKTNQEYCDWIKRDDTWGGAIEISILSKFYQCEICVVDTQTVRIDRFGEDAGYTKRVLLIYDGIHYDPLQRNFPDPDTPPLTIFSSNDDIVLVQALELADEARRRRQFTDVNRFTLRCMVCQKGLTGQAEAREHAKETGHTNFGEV
Procedure, shortened: as §1

Measured: log2 ratio of Biotin-Ahx-Ub-VS probe labelling

UniProt P51784, sequence (P51784 whole entry): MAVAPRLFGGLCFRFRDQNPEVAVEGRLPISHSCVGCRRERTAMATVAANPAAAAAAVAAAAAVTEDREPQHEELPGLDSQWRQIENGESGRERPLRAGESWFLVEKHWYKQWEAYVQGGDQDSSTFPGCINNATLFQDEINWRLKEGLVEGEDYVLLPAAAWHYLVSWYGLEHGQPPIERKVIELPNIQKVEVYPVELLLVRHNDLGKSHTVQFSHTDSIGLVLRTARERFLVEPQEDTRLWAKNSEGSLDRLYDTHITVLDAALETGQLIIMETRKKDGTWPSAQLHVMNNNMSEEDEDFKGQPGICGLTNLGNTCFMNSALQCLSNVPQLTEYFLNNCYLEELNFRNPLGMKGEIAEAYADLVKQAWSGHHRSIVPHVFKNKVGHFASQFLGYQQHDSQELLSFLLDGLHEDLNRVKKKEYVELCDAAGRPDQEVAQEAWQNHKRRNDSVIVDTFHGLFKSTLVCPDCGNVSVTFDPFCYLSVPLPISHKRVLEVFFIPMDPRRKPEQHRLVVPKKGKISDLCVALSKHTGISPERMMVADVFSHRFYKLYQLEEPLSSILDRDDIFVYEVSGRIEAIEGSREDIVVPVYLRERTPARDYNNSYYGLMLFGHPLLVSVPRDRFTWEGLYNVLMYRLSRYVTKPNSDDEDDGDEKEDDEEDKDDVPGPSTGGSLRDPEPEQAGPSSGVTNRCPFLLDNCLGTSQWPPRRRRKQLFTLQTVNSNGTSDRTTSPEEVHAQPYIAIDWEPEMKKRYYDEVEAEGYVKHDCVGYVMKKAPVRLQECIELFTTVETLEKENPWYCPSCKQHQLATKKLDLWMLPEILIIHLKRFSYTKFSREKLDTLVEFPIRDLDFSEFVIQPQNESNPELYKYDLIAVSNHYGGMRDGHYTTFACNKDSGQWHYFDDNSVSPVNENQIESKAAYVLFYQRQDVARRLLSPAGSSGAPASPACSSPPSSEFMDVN
UniProt O00507, sequence (O00507 whole entry, the tested form may be a part): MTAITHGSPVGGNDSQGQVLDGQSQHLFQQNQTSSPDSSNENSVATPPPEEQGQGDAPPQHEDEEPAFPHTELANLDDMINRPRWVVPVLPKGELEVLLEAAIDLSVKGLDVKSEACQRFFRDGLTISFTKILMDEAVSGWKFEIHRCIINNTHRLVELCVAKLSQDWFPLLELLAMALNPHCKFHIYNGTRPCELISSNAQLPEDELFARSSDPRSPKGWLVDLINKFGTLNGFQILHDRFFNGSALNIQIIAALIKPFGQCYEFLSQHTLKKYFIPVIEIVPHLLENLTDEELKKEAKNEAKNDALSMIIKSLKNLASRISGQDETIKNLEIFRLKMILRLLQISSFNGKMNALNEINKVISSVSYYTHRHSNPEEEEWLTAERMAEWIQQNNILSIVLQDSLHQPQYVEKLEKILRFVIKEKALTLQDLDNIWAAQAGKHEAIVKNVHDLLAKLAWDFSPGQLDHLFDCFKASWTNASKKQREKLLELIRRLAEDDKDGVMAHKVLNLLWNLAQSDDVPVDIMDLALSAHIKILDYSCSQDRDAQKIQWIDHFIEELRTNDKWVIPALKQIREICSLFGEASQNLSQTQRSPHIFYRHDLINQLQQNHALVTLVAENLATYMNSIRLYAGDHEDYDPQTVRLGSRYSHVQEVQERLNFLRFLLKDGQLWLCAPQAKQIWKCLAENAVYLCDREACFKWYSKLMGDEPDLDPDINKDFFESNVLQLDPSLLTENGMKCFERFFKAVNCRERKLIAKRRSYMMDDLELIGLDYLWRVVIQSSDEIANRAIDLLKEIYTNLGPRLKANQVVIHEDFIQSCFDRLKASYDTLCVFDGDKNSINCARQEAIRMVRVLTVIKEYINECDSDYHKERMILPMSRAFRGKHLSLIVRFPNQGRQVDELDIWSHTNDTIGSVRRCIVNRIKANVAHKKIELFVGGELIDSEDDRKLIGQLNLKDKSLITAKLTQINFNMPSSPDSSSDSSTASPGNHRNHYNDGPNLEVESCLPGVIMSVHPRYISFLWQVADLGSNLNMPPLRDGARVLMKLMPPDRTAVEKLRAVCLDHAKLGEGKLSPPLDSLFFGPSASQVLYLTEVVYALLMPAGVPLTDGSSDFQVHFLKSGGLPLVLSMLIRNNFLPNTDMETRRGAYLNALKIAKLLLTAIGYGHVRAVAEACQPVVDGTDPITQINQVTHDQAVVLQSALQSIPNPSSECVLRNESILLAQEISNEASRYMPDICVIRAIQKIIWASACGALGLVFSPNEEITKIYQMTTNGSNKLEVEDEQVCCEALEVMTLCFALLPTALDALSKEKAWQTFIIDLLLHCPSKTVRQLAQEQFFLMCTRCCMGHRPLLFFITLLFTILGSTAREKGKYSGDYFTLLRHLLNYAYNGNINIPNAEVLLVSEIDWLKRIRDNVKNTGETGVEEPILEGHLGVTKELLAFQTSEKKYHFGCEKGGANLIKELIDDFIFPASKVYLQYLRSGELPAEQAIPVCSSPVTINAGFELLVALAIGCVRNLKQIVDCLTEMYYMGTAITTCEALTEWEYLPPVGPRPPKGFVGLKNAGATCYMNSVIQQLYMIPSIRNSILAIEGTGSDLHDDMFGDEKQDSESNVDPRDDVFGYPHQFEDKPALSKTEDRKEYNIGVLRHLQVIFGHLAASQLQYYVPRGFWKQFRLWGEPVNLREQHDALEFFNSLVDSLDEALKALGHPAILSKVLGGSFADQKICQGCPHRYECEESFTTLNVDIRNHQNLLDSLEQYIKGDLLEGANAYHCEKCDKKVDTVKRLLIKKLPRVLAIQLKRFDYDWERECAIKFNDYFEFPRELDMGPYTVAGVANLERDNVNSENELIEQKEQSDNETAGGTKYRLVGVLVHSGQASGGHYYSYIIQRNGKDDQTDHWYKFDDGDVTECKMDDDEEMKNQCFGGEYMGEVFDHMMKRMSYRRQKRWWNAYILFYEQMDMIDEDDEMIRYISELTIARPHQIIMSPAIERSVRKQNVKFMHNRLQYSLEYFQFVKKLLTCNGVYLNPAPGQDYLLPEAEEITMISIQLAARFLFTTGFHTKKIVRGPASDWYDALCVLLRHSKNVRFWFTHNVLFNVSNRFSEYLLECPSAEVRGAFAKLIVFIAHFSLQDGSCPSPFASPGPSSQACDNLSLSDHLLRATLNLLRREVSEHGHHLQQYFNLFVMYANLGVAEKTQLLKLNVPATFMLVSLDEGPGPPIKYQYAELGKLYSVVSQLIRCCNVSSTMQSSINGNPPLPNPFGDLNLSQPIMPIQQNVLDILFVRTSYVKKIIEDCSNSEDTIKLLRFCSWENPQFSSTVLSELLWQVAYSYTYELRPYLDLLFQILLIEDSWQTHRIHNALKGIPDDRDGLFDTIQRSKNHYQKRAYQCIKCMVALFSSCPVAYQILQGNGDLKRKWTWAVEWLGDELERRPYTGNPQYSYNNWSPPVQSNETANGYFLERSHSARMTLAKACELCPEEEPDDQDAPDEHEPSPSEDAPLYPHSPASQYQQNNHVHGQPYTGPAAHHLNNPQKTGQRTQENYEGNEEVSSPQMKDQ

O=C(CCl)N1CCC(c2ccn[nH]2)C1 (stereo not drawn)
inactive: UniProt O00507 -0.147 | UniProt P51784 -0.136 | UniProt Q5T2D3 -0.179 | UniProt Q8TE49 -0.464 | UniProt Q9P2H5 -0.282 | UniProt Q9UGI0 -0.767 | YOD1 0.0756

Cc1cc(C(=O)NC2CCN(C(=O)CCl)CC2)no1
inactive: UniProt O00507 -0.438 | UniProt P51784 -0.169 | UniProt Q5T2D3 -0.252 | UniProt Q8TE49 -0.394 | UniProt Q9P2H5 0.0224 | UniProt Q9UGI0 -0.0524 | YOD1 -0.256

Cc1cccnc1NC(=O)C1CCN(C(=O)CCl)CC1.Cl
inactive: UniProt O00507 -0.282 | UniProt P51784 -0.0141 | UniProt Q5T2D3 -0.408 | UniProt Q8TE49 -0.254 | UniProt Q9P2H5 -0.348 | UniProt Q9UGI0 -0.465 | YOD1 -0.214

CN(C)S(=O)(=O)c1ccccc1CNC(=O)CCl
inactive: UniProt O00507 -0.154 | UniProt P51784 0.0361 | UniProt Q5T2D3 -0.255 | UniProt Q8TE49 -0.178 | UniProt Q9P2H5 -0.0151 | UniProt Q9UGI0 -0.47 | YOD1 0.0246

O=C(CCl)NCc1noc(C2CC2)n1
inactive: UniProt O00507 -0.504 | UniProt P51784 0.0106 | UniProt Q5T2D3 -0.464 | UniProt Q8TE49 -0.385 | UniProt Q9P2H5 -0.13 | UniProt Q9UGI0 -0.133 | YOD1 -0.415

O=C(CCl)N1CCCCC12CCOCC2
inactive: UniProt O00507 -0.561 | UniProt P51784 -0.343 | UniProt Q5T2D3 -0.414 | UniProt Q8TE49 -0.444 | UniProt Q9P2H5 -0.444 | UniProt Q9UGI0 -0.517 | YOD1 -0.518

Cc1ccc(N2CCC(NC(=O)CCl)C2=O)cc1 (stereo not drawn)
inactive: UniProt O00507 0.561 | UniProt P51784 0.0347 | UniProt Q5T2D3 -0.0872 | UniProt Q8TE49 -0.518 | UniProt Q9P2H5 -0.134 | UniProt Q9UGI0 0.0412 | YOD1 0.132

CC1CCc2onc(CNC(=O)CCl)c2C1 (stereo not drawn)
inactive: UniProt O00507 0.195 | UniProt P51784 0.152 | UniProt Q5T2D3 -0.305 | UniProt Q8TE49 -0.691 | UniProt Q9P2H5 -0.252 | UniProt Q9UGI0 -0.538 | YOD1 0.146

Cc1c(C#N)c(NC(=O)CCl)n(Cc2ccco2)c1C
inactive: UniProt O00507 -0.255 | UniProt P51784 -0.349 | UniProt Q5T2D3 -0.169 | UniProt Q9P2H5 -0.304 | UniProt Q9UGI0 -0.313 | YOD1 -0.0342
active: UniProt Q8TE49 -2.48
